For some assays here: Results with a measured potency or affinity are listed apart.
Assays:
Parameters in all cases: scale not given: direction of the effect not stated beside the values
[1] = target: Protein translocase subunit SecA (Escherichia coli (strain K12)) (UniProt P10408); assay: Assay to Identify E. coli SecA ATPase Inhibitors; type: functional; conditions: 30 µM
[2] = target: T1, Ubiquitin-activating enzyme e1, putative (Leishmania donovani (strain BPK282A1)) (UniProt E9BSI1); assay: Leishmania donovani Ubiquitin Activating Enzyme (LdE1); type: functional; conditions: 30 µM
T1 sequence (whole entry): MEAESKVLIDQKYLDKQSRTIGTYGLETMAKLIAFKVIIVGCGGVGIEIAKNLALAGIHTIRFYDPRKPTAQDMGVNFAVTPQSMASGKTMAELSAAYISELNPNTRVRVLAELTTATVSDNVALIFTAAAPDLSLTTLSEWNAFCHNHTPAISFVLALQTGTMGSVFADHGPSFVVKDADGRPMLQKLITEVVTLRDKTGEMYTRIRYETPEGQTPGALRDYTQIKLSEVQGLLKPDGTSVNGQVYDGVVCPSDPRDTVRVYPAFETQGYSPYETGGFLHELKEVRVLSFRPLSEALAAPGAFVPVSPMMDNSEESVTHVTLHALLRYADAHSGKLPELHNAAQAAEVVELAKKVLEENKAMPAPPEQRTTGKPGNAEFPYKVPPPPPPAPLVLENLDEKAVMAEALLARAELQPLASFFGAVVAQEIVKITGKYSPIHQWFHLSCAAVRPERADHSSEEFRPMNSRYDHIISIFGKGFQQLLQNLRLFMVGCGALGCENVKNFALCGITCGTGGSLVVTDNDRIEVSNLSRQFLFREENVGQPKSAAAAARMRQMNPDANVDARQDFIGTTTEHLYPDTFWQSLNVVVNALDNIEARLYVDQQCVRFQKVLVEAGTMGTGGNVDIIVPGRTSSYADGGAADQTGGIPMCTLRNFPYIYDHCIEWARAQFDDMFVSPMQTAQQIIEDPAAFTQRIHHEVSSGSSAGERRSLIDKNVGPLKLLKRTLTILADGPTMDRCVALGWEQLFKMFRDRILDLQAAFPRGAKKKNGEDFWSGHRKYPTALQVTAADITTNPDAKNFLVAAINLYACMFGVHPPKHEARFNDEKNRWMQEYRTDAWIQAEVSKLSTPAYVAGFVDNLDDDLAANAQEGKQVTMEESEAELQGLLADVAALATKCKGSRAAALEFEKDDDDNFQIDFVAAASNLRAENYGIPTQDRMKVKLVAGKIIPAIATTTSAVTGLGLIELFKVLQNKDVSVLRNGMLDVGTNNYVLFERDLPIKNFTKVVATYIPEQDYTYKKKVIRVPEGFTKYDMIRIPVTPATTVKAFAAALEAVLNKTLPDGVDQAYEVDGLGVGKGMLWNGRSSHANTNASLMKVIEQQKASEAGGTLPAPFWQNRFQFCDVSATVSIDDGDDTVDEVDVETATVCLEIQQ

[3] = target: AMP-activated protein kinase, AMPK (Homo sapiens) (UniProt P54646+O43741+P54619+Q9UGJ0+Q9Y478+Q13131+Q9UGI9); assay: AMP-dependent Kinase enzyme assay. An in vitro enzyme assay that detects ADP turnover that is directly proportional to AMPK activity. This uses naive AMPK that is activated during the assay with MK-8722; type: functional; conditions: 30 µM
[4] = target: Sialic acid-binding Ig-like lectin 9 (Homo sapiens) (UniProt Q9Y336); assay: Hs-Siglec9 ALPHAscreen SOP 20170721; conditions: 10 µM
Chain of Sialic acid-binding Ig-like lectin 9 (Homo sapiens) (Q9Y336 whole entry): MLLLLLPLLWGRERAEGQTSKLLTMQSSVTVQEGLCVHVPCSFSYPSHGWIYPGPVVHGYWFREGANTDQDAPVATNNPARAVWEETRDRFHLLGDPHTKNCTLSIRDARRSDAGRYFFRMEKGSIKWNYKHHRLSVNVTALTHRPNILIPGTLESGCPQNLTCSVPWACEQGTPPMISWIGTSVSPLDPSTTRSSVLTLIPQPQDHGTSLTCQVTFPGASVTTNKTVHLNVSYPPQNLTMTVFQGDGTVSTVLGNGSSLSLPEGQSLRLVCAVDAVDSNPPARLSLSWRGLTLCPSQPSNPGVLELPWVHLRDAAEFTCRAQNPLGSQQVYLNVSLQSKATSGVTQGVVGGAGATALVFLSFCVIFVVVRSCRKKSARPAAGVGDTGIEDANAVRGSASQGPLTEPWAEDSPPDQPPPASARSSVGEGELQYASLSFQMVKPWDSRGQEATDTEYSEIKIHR

Trypanosoma cruzi = assay: Trypanosoma cruzi phosphomannomutase and mannose-1-phosphate guanylyltransferase assay; type: functional; conditions: 10 µM
[5] = target: T2, Arginase-2, mitochondrial (Homo sapiens) (UniProt P78540); assay: in vitro enzyme assay to detect the production of urea directly proportional to the activity of Arginase II; type: functional; conditions: 33.3 µM; further: in the data most compounds retested in dose-response had high values
T2 sequence (whole entry): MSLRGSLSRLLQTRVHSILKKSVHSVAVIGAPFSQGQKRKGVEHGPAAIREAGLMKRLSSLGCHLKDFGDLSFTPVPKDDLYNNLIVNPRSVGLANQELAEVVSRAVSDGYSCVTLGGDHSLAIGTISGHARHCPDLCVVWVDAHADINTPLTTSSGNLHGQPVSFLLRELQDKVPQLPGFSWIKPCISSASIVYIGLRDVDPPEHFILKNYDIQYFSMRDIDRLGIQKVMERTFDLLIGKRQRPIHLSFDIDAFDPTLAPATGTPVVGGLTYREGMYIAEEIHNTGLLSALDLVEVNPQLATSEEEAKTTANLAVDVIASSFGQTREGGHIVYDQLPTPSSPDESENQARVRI

[6] = target: T3, Proteasome subunit beta (Trypanosoma cruzi) (UniProt O96673); assay: Trypanosoma cruzi proteasome chymotrypsin-like activity (TcProtChymo) assay.; further: in the data most compounds retested in dose-response had high values; type: functional; conditions: 9.37 µM
T3 sequence (whole entry): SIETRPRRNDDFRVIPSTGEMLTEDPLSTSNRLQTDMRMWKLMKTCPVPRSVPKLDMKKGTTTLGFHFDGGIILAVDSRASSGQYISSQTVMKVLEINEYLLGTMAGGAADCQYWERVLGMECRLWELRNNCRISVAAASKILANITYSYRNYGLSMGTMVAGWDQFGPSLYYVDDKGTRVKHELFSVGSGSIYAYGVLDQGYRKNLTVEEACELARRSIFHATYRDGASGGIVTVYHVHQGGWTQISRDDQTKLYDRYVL

Homo sapiens = species on record: Homo sapiens; assay: To identify inhibition of the IFN signalling (Jak-Stat) pathway via expression of an eGFP reporter gene under the control of an IFN-stimulated response element (ISRE) containing MxA promoter.; type: functional; conditions: 30 µM
[7] = target: T4, Tyrosyl-tRNA synthetase, putative (Trypanosoma cruzi (strain CL Brener)) (UniProt Q4DSP6); assay: Trypanosoma cruzi tyrosyl tRNA synthetase (TcYRS) _High Tyrosine SOP; type: functional; conditions: 30 µM; further: in the data most compounds retested in dose-response had high values
T4 sequence (whole entry): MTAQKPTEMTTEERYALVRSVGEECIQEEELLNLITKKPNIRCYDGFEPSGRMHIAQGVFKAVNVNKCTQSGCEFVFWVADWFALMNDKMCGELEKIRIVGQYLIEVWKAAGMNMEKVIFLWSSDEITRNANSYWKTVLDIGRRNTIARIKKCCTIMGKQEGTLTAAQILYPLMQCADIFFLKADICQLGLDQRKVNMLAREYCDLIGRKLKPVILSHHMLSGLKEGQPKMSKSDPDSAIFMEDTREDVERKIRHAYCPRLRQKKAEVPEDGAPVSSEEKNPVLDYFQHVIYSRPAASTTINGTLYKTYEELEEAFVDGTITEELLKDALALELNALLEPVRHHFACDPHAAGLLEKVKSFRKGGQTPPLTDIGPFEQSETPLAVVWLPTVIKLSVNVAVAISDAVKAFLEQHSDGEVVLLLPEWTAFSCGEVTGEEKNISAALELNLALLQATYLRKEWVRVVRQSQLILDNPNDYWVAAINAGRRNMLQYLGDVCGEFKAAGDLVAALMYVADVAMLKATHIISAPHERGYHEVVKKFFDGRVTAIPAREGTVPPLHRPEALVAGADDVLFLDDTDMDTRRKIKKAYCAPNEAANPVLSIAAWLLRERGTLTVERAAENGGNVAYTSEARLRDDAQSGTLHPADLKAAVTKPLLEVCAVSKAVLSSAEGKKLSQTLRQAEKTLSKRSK

[8] = target: T4, Tyrosyl-tRNA synthetase, putative (Trypanosoma cruzi (strain CL Brener)); assay: Trypanosoma cruzi tyrosyl tRNA synthetase (TcYRS) SOP; type: functional; conditions: 30 µM
[9] = target: Chromo domain-containing protein 1 (Saccharomyces cerevisiae (strain ATCC 204508 / S288c) (Baker's yeast)) (UniProt P32657); assay: ScCHD-1 Enzyme Inhibition Assay; type: functional; conditions: 30 µM; further: in the data most compounds retested in dose-response had high values
Chain of Chromo domain-containing protein 1 (Saccharomyces cerevisiae (strain ATCC 204508 / S288c) (Baker's yeast)) (P32657 whole entry, the tested form may be a part): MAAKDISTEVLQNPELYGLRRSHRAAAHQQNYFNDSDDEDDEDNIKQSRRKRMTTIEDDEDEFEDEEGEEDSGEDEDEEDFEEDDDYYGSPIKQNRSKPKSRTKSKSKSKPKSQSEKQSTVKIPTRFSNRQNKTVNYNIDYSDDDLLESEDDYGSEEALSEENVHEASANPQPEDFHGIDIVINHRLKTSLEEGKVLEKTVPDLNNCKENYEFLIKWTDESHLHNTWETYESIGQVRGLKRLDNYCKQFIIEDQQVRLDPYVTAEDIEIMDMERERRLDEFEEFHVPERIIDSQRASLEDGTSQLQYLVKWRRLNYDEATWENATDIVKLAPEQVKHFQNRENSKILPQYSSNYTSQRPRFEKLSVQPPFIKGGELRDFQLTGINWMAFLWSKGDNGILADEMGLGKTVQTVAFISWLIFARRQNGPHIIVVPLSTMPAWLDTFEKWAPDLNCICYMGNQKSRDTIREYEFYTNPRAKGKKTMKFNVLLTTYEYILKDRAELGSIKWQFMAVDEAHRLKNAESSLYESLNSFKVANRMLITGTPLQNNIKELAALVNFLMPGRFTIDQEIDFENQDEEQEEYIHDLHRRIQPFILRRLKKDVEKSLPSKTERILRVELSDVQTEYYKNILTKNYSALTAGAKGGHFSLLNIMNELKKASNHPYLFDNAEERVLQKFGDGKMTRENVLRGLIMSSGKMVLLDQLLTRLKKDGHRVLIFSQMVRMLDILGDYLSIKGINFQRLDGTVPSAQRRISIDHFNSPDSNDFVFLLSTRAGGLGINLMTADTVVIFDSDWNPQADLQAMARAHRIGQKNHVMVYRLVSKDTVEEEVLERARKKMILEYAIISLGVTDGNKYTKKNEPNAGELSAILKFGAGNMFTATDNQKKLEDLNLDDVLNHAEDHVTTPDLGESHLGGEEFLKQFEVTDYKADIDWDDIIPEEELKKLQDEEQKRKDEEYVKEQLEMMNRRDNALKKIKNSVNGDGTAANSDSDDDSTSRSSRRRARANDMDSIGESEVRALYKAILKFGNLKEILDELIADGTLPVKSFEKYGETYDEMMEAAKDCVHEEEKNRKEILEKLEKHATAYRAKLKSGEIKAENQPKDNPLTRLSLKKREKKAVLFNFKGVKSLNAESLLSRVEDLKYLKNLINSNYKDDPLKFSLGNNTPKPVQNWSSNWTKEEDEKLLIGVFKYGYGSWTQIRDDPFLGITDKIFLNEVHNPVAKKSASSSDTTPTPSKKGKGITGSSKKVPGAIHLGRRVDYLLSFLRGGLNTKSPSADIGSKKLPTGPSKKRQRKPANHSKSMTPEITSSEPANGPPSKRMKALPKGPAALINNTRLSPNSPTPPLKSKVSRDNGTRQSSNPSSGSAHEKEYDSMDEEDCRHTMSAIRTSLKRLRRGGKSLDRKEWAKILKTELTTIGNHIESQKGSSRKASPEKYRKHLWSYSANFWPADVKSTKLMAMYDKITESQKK

Chain of Protein translocase subunit SecA (Escherichia coli (strain K12)) (P10408 whole entry): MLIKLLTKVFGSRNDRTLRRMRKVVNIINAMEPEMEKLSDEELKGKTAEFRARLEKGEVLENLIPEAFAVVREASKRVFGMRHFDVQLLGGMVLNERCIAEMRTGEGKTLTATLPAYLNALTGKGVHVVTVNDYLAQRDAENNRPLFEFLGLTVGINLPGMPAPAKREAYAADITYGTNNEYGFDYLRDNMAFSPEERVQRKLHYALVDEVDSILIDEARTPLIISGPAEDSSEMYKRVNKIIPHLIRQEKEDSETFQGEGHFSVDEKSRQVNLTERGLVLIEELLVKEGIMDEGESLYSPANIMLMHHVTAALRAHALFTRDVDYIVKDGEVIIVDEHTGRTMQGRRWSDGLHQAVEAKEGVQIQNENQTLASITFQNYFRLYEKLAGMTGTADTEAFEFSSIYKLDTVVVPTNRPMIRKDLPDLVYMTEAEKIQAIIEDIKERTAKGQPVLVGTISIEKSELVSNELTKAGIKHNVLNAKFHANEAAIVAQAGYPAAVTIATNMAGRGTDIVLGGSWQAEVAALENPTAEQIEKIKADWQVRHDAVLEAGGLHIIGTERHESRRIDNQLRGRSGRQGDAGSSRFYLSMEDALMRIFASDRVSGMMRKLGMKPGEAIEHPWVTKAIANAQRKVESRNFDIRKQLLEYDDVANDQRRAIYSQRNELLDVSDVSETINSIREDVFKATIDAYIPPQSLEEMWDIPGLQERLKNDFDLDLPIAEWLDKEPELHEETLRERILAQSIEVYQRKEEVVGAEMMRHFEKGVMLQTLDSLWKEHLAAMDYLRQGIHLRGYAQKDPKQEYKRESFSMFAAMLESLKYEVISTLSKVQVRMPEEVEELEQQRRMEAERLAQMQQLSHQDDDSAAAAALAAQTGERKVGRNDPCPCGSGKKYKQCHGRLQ

Row | Structure (SMILES) | Percent Effect [1] [%] | Percent Effect [2] [%] | Percent Effect [3] [%] | Percent Effect [4] [%] | Percent Effect (Trypanosoma cruzi) [%] | Percent Effect [5] [%] | Percent Effect [6] [%] | Percent Effect (Homo sapiens) [%] | Percent Effect [7] [%] | Percent Effect [8] [%] | Percent Effect [9] [%]
1 | CC(C(=O)NCc1ccc(-n2cncn2)nc1)n1ccnc1 (stereo unspecified) | -3.77 | 2.6 | 0.227 | 15 | 2.25 | 1.05 | -1.21 | -15.5 | 2.86 | 2.35 | -8.54
2 | Cn1cc(N2CC3(CCN(CC4CCOCC4)CC3)OCC2=O)cn1 | -1.91 | 9.33 | 1.65 | 6.72 | -0.197 | 2.99 | 19.8 | 17.2 | 4.23 | 12.8 | -4.82
3 | CCOCc1ncn2c1CN(C(=O)Nc1cccc(C)c1)CC2 | -0.857 | -173 | 3.58 | 1.03 | -2.54 | 0.417 | 9.21 | 2.31 | 12.9 | 13.4 | 1.64
4 | O=C(Cc1cccc(F)c1)NCCNCc1cccc(O)c1 | -1.42 | -5.2 | 13.5 | 6.95 | 0.749 | 3.56 | -0.169 | 3.07 | 8.74 | 12.2 | -4.75
5 | COc1ccc(C(=O)N2CCCC(CNS(C)(=O)=O)C2)cc1F (stereo unspecified) | -4.66 | 8.11 | -5.72 | 6.16 | -3.3 | 2.4 | 0.18 | 6.39 | 5.42 | 16.1 | -6.29
6 | Cc1cc(C)n(CC(=O)N2CCC(NS(=O)(=O)c3ccccc3)CC2)n1 | -0.375 | 13.2 | 4.71 | 6.53 | -1.32 | 0.383 | 4.84 | 15.1 | 1.47 | 7.32 | -3.29
7 | Cc1ccc(CC(=O)N2CCOC(c3nc(C(C)(C)C)n[nH]3)C2)cn1 (stereo unspecified) | -3.58 | 12.5 | -9.66 | 13.3 | 4.76 | -0.442 | 7.72 | 2.71 | 3.16 | 5.13 | -2.81
8 | Cc1ccc(Nc2nccc(C3CN(CC(N)=O)C3)n2)nc1 | -6.39 | 20.3 | 2.38 | 3.4 | 7.12 | -5.8 | 17.2 | 10.7 | 8.6 | 24.7 | -14.1
9 | CC(C(=O)NCCOc1ccc2c(c1)OCO2)n1cncn1 (stereo unspecified) | -1.18 | 20.2 | -6.18 | -3.69 | -2.17 | 6.08 | 11.6 | -12.4 | 6.4 | 13.9 | -2.77
10 | CN(CC(=O)N1CCCC1c1cnn(C)c1)c1ccc(Cl)cn1 (stereo unspecified) | -8.15 | 7.89 | -2.82 | -3.87 | -7.56 | 2.52 | 7.19 | 6.79 | 2.46 | 6.17 | 0.471
11 | O=C(CCc1cscn1)N1CCCC(c2ccn[nH]2)C1 (stereo unspecified) | -3.73 | -5.2 | 4.11 | 6.88 | -2.62 | 1.07 | 5.91 | 15.7 | 2.91 | 0 | -3.79
12 | NC(=O)COc1ccc(CNCc2ccc(F)cc2F)cc1 | -2.69 | 6.94 | -4.07 | 9.21 | 3.01 | 24.7 | 8.42 | -28.4 | 9.47 | 12.8 | -5.67
13 | COCCC(=O)N1C[C@@H]2COC[C@]2(COCc2cccnc2)C1 | -1.17 | 13 | 1.86 | -1.48 | -14.7 | 12.3 | 12 | 17.3 | -1.06 | 8.97 | -8.34
14 | Cc1noc(C)c1CN1CC[C@@H](OCC2CC2)[C@@H](Cc2ccccc2)C1 | -3.38 | 13.3 | 8.95 | -2.52 | 3.15 | 1.63 | 14 | 1.91 | 5.32 | 14.1 | -5.06
15 | CCO[C@H]1CO[C@@]2(CCCN(Cc3nc(C)cs3)C2)C1 | -0.479 | 16.4 | -4.62 | 9.84 | 3.17 | -2.4 | 7.79 | -0.894 | 8.33 | 18.5 | -4.88
16 | CC(NC(=O)NCCCn1cncn1)c1ccc2c(c1)OCCO2 (stereo unspecified) | -1.3 | 18.9 | -2.43 | 0.133 | -3.81 | -1.66 | 14.2 | 6.17 | 2.97 | 15.8 | -2.48

— ChEMBL document CHEMBL3988442, “University of Dundee, Small-Polar-MMV Screening Library” (2021)
